Source: PubChem BioAssay (National Center for Advancing Translational Sciences (NCATS))
KB-V1 MDR tox: KB-V1 MDR subline cytotoxicity; KB-V1 MDR cells viability, CellTiter-Glo, 72 h; 400,000 compounds, 3.4% hits; Potency, µM (highest dose often 46.1 µM), hits mostly cytotoxic; AID 1347076; note: nearly all actives have a fitted effect of over 60% in size
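Drug-selected KB-V1 cells, grown in DMEM lacking phenol red with 10% FBS, receive compound titrations; after three days at 37 degrees C, surviving cell ATP is quantified by CellTiter-Glo luminescence and responses normalized and curve-fitted.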
SW480 rereplic: induces DNA re-replication in SW480 colon adenocarcinoma cells; 340,000 compounds, 1.8% hits; SW480 DNA re-replication, Hoechst DNA content imaging, 48 h; Potency, µM (doses to about 46.1 µM), actives largely listed as activators; AID 624297; note: nearly all actives have a fitted effect of over 55% in size
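Hoechst fluorescence of nuclei (405 nm excitation, 500-530 nm emission) measured by plate-scanning imager after 48 hr compound exposure at 37 C; re-replication scored as increased number of nuclei with elevated intensity.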
HT1080NT lethal: kills 2HG-producing HT-1080-NT fibrosarcoma cells | HT-1080-NT fibrosarcoma viability, CellTiter-Glo ATP luminescence, 48 h | Potency, µM (highest dose often 46.1 µM), most hits filed as cytotoxic | 360,000 compounds, 1.6% hits;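 note: NT is the 2HG producing partner of a matched IDH1 knockdown line; nearly all actives have a fitted effect of over 55% in size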
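Viability by CellTiter-Glo luminescence after 48 h compound exposure at 37C of HT-1080-NT cells (750/well, RPMI, 5% FBS). % activity scaled between DMSO wells and medium-only wells, then curve-fitted and categorized by curve class.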
HT1080 IDH1KD tx: HT-1080 IDH1 knockdown cell toxicity (counter line) | 360,000 compounds, 2% hits | HT-1080 IDH1 knockdown viability, ATP luminescence, 48 h | Potency, µM (titrated, usually from 46.1 µM), hits mostly cytotoxic
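Viability of IDH1-knockdown HT-1080 fibrosarcoma cells was assessed by CellTiter-Glo after 48 h at 37 °C with titrated compound; concentration-effect curves were classified by fit quality and response size.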
MCF10A rereplic: DNA re-replication induction in MCF 10a cells | MCF 10A DNA re-replication, Hoechst nuclear intensity, 48 h | Potency, µM (series often up to 46.1 µM), most hits filed as activators | 350,000 compounds, 2.9% hits; note: nearly all actives have a fitted effect of over 50% in size
KB-3-1 tox: kills parental KB-3-1 adenocarcinoma cells. KB-3-1 viability, CellTiter-Glo ATP luminescence, 72 h. AID 1347075. 400,000 compounds, 1.4% hits. Potency, µM (series often up to 46.1 µM), actives largely listed as cytotoxic; note: nearly all actives have a fitted effect of over 60% in size
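Cells are dispensed, compounds pinned in, plates held at 37 °C for 72 h, then CellTiter-Glo is added and luminescence read after 10 minutes. Cell line: parental KB-3-1 in phenol-red-free DMEM, 10% FBS.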
Large screens that a line does not name were inactive; ! = not active in a repeat. Rows were chosen to be rich in hits. Some 8% of all compounds tested hit in one or more screens of this group. Calls come from the whole dose curve; as a rule, active = well fitted curve in the direction sought with a large enough effect; inconclusive = small, poorly fitted or top-dose-only effect, or another doubt; inactive = no such curve, though single readings can be large; an effect the other way counts as inactive or inconclusive.

OC[C@@H]1CN(Cc2ccccc2)C[C@H](n2cnc3c(NCc4ccc(F)cc4)ncnc32)O1	KB-V1 MDR tox inconclusive (no result: SW480 rereplic, MCF10A rereplic)
Cc1ccc(CN2CCc3c(OCc4ccc(F)cc4)cccc3C2=O)cc1	KB-V1 MDR tox 5.8µM, KB-3-1 tox inconclusive
CCC(C)n1c(SCC(=O)Nc2ccccc2C(F)(F)F)nc2ccsc2c1=O (stereo not drawn)	KB-V1 MDR tox 23µM
COc1ccc(/C=N/NC(=O)c2nc(-c3ccccc3)cc(-c3ccccc3)n2)cc1O	KB-V1 MDR tox 16µM, HT1080NT lethal inconclusive, HT1080 IDH1KD tx inconclusive, KB-3-1 tox inconclusive
Cc1ccc(S(=O)(=O)n2ccc3c(OCCOCCSCC(NC(=O)OC(C)(C)C)C(=O)O)cccc32)cc1 (stereo not drawn)	KB-V1 MDR tox inconclusive, MCF10A rereplic inconclusive
Cc1ccc(S(=O)(=O)N2CCCN(S(=O)(=O)c3ccc4ccccc4c3)CC2)cc1	KB-V1 MDR tox 8.2µM, SW480 rereplic inconclusive
Cc1cc2c(cc1S(=O)(=O)Nc1cccc(C#N)c1)OCC(=O)N2	none (no result: SW480 rereplic, HT1080NT lethal, HT1080 IDH1KD tx, MCF10A rereplic)
Cc1csc[n+]1CC(=O)c1ccc(I)cc1	none (no result: SW480 rereplic, HT1080NT lethal, HT1080 IDH1KD tx, MCF10A rereplic)
Cn1ccsc1=NC(=O)c1ccccc1F	none
O=C1c2cccc(OCc3ccc(F)cc3)c2CCN1Cc1ccc(F)cc1	KB-V1 MDR tox 3.3µM, HT1080 IDH1KD tx inconclusive, MCF10A rereplic 21µM, KB-3-1 tox 2.9µM
Cc1cccc(C(=O)Nc2cc3c(cc2N2CCCCC2)n(C)c(=O)n3C)c1	none (no result: SW480 rereplic, HT1080NT lethal, HT1080 IDH1KD tx, MCF10A rereplic)
c1ccc(-c2cn3nc(-c4ccccc4)c(-c4ccccc4)nc3n2)cc1	KB-V1 MDR tox 13µM, SW480 rereplic 9.2µM, MCF10A rereplic 7.3µM
CN(C)CCCN1c2ccccc2CCc2ccc(Cl)cc21	KB-V1 MDR tox inconclusive, SW480 rereplic inconclusive, HT1080NT lethal inconclusive, HT1080 IDH1KD tx 20.6µM, MCF10A rereplic inconclusive
COc1ccccc1NC(=O)Cn1c(=O)n(CC(=O)NCc2ccccc2Cl)c(=O)c2sccc21	none (no result: SW480 rereplic, HT1080NT lethal, HT1080 IDH1KD tx, MCF10A rereplic)
CCOC(=O)CSc1nc2ccccc2n1CC(=O)N1CCN(c2ccccc2)CC1	KB-V1 MDR tox 7.3µM
COc1cc(-c2nnc(SCCOc3ccc(Cl)cc3)o2)cc(OC)c1OC	none (no result: SW480 rereplic, HT1080NT lethal, HT1080 IDH1KD tx, MCF10A rereplic)
COc1ccc2[nH]c(C(=O)N/N=C/c3ccc(OC)c(O)c3)cc2c1	KB-V1 MDR tox 9.2µM, SW480 rereplic 12µM, HT1080NT lethal 0.58µM, HT1080 IDH1KD tx 1.2µM, MCF10A rereplic 2.1µM, KB-3-1 tox 6.5µM
CC1(C)CCc2cc(O)ccc2O1	none (no result: KB-V1 MDR tox, SW480 rereplic, MCF10A rereplic, KB-3-1 tox)
CC(C)N(C)c1ncnc2c1ncn2[C@H]1CN(Cc2ccc(-c3ccccc3)cc2)C[C@@H](CO)O1	HT1080NT lethal 23µM, HT1080 IDH1KD tx inconclusive (no result: SW480 rereplic, MCF10A rereplic)
Cc1csc2nc(COc3ccccc3NC(=O)c3ccccc3Cl)cc(=O)n12	KB-V1 MDR tox inconclusive (no result: SW480 rereplic, HT1080NT lethal, HT1080 IDH1KD tx, MCF10A rereplic)
CCCCCn1c(=O)[nH]c2cc(C(=O)N3CCN(c4cccc(C)c4)C(C)C3)ccc2c1=O (stereo not drawn)	KB-3-1 tox inconclusive (no result: SW480 rereplic, HT1080NT lethal, HT1080 IDH1KD tx, MCF10A rereplic)
CCNc1nc(NCC)nc(SCCOc2ccc(C)cc2)n1	KB-V1 MDR tox inconclusive, HT1080 IDH1KD tx inconclusive, MCF10A rereplic 21µM, KB-3-1 tox inconclusive
CCCCC1C(=O)NN(c2ccccc2)C1=O (stereo not drawn)	HT1080NT lethal 1.8µM, HT1080 IDH1KD tx 4.6µM, KB-3-1 tox inconclusive
O=C(CSc1nnc(-c2cccs2)o1)Oc1ccccc1Cl	KB-V1 MDR tox inconclusive (no result: SW480 rereplic, HT1080NT lethal, HT1080 IDH1KD tx, MCF10A rereplic)
Nc1ccc(/C=C/c2ccnc3ccccc23)c(N)c1	none (no result: SW480 rereplic, HT1080NT lethal, HT1080 IDH1KD tx, MCF10A rereplic)
Cc1cccc(NC(=O)C(=O)c2cc(C)n(-c3ccccc3)c2C)c1C	none (no result: SW480 rereplic, HT1080NT lethal, HT1080 IDH1KD tx, MCF10A rereplic)
COc1cc(/C=N/NC(=O)CCN2CCCCC2)ccc1O	none
O=C(NCc1cccnc1)/C(=C\c1ccc(-c2cccc(Cl)c2)o1)S(=O)(=O)c1ccccc1	KB-V1 MDR tox 4.1µM, SW480 rereplic inconclusive, HT1080 IDH1KD tx inconclusive, MCF10A rereplic 7.3µM, KB-3-1 tox inconclusive
